This note sets out measurements from the supplement of paper PMC9262897, “Low-cost anti-mycobacterial drug discovery using engineered E. coli” (Nature Communications, 2022).

Where a name gives a salt, the structure may show the parent alone. ± gives the standard deviation of the averaged measurements.

The experiment has as its system E. coli TESEC Alr+ wild-type control. Kind of experiment: growth (OD600 after 10 h); higher = more growth (less inhibition). The conditions noted are these: compound 0.1 mM; raw OD600 reference: median of DMSO wells 0.241, cell-free background 0.041. Here is the method: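 TESEC Mtb Alr E. coli, or the Alr+ wild-type control, in 384-well plates with Prestwick library compounds at 0.1 mM and 1% DMSO, across arabinose induction levels of 1E3 to 1E7 nM. Growth is read as OD600 after 10 h at 37 °C in triplicate biological replicates.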
Take `CCCNC(C)(C)COC(=O)c1ccccc1` [Meprylcaine hydrochloride]: the growth was found to be 0.234 ± 0.0059.

In turn, `CN1CCC(=C2c3ccccc3CCc3cccnc32)CC1` [Azatadine maleate] registered a growth of 0.1961 ± 0.0017.

In the case of `CNC(=C[N+](=O)[O-])NCCSCc1csc(CN(C)C)n1` [Nizatidine], the growth is 0.241 ± 0.0083.

Turning to `Fc1ccc(C(c2ccc(F)cc2)N2CCN(C/C=C/c3ccccc3)CC2)cc1` [Flunarizine dihydrochloride], the growth was found to be 0.0778 ± 0.012.

Compound `CC(C(=O)O)c1cccc(C(=O)c2ccccc2)c1` (stereo not given) [Ketoprofen] displayed a growth of 0.227 ± 0.0059.

As for `C1N2CN3CN1CN(C2)C3` [Methenamine], the growth turned out to be 0.245 ± 0.011.

Turning to `Cc1c(N(C)CS(=O)(=O)O)c(=O)n(-c2ccccc2)n1C` [Dipyrone], the growth turned out to be 0.245 ± 0.0074.

`Cc1onc(-c2ccccc2)c1-c1ccc(S(N)(=O)=O)cc1` [Valdecoxib] registered a growth of 0.124 ± 0.0019.

Compound `O=C(C1CCCCC1)N1CC(=O)N2CCc3ccccc3C2C1` (stereo not given) [Praziquantel] returned a growth of 0.207 ± 0.0042.

`Clc1ccc(Cn2c(CN3CCCC3)nc3ccccc32)cc1` [Clemizole hydrochloride] displayed a growth of 0.151 ± 0.0091.

For the compound `O=C(O)c1ccccc1OP(=O)(O)O` [Fosfosal], the growth is 0.242 ± 0.0067.

`COc1ccc(C2CNC(=O)C2)cc1OC1CCCC1` (stereo not given) [Rolipram] displayed a growth of 0.209 ± 0.0078.

`CCC1=C(C)CN(C(=O)NCCc2ccc(S(=O)(=O)NC(=O)N[C@H]3CC[C@H](C)CC3)cc2)C1=O` [Glimepiride] came in with a growth of 0.247 ± 0.0069.

As for `CC(=O)Nc1c(I)c(C(=O)N[C@H]2C(O)O[C@H](CO)[C@@H](O)[C@@H]2O)c(I)c(N(C)C(C)=O)c1I` (stereo not given in full) [Metrizamide], the growth came to 0.246 ± 0.014.

On to `CN(C(=O)C(Cl)Cl)c1ccc(OC(=O)c2ccco2)cc1` [Diloxanide furoate], for which the growth is 0.185 ± 0.0099.

In the case of `Cc1c(Cl)cccc1Nc1ccccc1C(=O)O` [Tolfenamic acid], the growth was 0.0444 ± 0.0007.

`COc1ccc(C(=O)CC(=O)c2ccc(C(C)(C)C)cc2)cc1` [Avobenzone] displayed a growth of 0.116 ± 0.017.

Compound `NCc1ccccc1CC(=O)N[C@@H]1C(=O)N2C(C(=O)O)=C(CSc3nnnn3CC(=O)O)CS[C@H]12` [Ceforanide] yielded a growth of 0.3 ± 0.0032.

The compound `CN(C)CCCN1c2ccccc2CCc2ccccc21` [Imipramine hydrochloride] had a growth of 0.189 ± 0.019.

On to `COc1ccc(-c2cc(=O)c3c(O)cc(O[C@@H]4O[C@H](CO[C@@H]5O[C@@H](C)[C@H](O)[C@@H](O)[C@H]5O)[C@@H](O)[C@H](O)[C@H]4O)cc3o2)cc1O` [Diosmin], for which the growth stood at 0.296 ± 0.0078.

The compound `COC(=O)N/N=C/c1c[n+]([O-])c2ccccc2[n+]1[O-]` [Carbadox] showed a growth of 0.197 ± 0.014.

`N=C(N)NC(=O)c1nc(Cl)c(N)nc1N` [Amiloride hydrochloride dihydrate] displayed a growth of 0.236 ± 0.012.

Turning to `Nc1nc(Cl)nc2c1ncn2[C@H]1C[C@H](O)[C@@H](CO)O1` [Cladribine], the growth worked out at 0.263 ± 0.14.

As for `CO[C@@]1(NC(=O)C2SC(=C(C(N)=O)C(=O)O)S2)C(=O)N2C(C(=O)O)=C(CSc3nnnn3C)CS[C@@H]21` (stereo not given in full) [Cefotetan], the growth came out at 0.03883 ± 0.00012.

In turn, `CC(=O)O[C@H]1C[C@@]2(C)[C@@H](C[C@@H](O)[C@H]3[C@@]4(C)CC[C@@H](O)[C@@H](C)[C@@H]4CC[C@@]32C)/C1=C(\CCC=C(C)C)C(=O)O` [Fusidic acid sodium salt] displayed a growth of 0.04197 ± 0.0004.

`COc1ccc(CN(CCN(C)C)c2ccccn2)cc1` [Pyrilamine maleate] came in with a growth of 0.2136 ± 0.002.

Compound `C#C[C@]1(O)CC[C@H]2[C@@H]3CCC4=Cc5oncc5C[C@]4(C)[C@H]3CC[C@@]21C` [Danazol] displayed a growth of 0.154 ± 0.027.

Turning to `CCN(CC)C(C)CN1c2ccccc2Sc2ccccc21` (stereo not given) [Ethopropazine hydrochloride], the growth was 0.17 ± 0.0058.

`CCCNC(C)C(=O)Nc1c(C)csc1C(=O)OC` (stereo not given) [Articaine hydrochloride] gave a growth of 0.249 ± 0.0025.

The compound `Cc1ccc(Cl)c(Nc2ccccc2C(=O)O)c1Cl` [Meclofenamic acid sodium salt monohydrate] registered a growth of 0.0491 ± 0.00067.

Consider `CC(=O)Nc1ccc(OCC(O)CNC(C)C)cc1` (stereo not given) [Practolol], for which the growth came to 0.244 ± 0.0047.

Take `CN(C)CCOC(=O)COc1ccc(Cl)cc1` [Meclofenoxate hydrochloride]: the growth is 0.235 ± 0.0029.

With `NCCNCCNCCNCCN` [Tetraethylenepentamine pentahydrochloride], the growth amounted to 0.273 ± 0.0096.

Regarding `C#C[C@]1(O)CC[C@H]2[C@@H]3CCC4=CC(=O)CC[C@@H]4[C@H]3CC[C@@]21C` [Norethindrone], the growth stood at 0.196 ± 0.042.

In turn, `Nc1c(Br)cc(Br)cc1CN[C@H]1CC[C@H](O)CC1` [Ambroxol hydrochloride] displayed a growth of 0.202 ± 0.0077.
